Screening data: PubChem, The Scripps Research Institute Molecular Screening Center
CHO-K1 Ca PAM: M1 PAM counterscreen hit in parental CHO-K1 cells; ATP EC20, Fluo-8 calcium fluorescence; 0% at ATP EC20, 100% at ATP max; activation, % at 3 µM; 0.02% of 360,000 active; AID 602247;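 active = activation above the run cutoff, the mean activation of all test compounds plus 3 SD, cut at about 40% in these data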;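 also: peak over basal fluorescence ratio in a 140 s read after ATP addition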
CHRM1 PAM: potentiates human M1 receptor response to acetylcholine; 0.088% of 360,000 active; P11229; AID 588819; CHO-K1 hM1, Fluo-8 calcium fluorescence, ACh EC20; 0% = ACh EC20, 100% = maximal ACh; activation, % at 3 µM; in the data active = activation above about 19%, passing the limit was not always enough
Target sequence (P11229 whole entry, looked up): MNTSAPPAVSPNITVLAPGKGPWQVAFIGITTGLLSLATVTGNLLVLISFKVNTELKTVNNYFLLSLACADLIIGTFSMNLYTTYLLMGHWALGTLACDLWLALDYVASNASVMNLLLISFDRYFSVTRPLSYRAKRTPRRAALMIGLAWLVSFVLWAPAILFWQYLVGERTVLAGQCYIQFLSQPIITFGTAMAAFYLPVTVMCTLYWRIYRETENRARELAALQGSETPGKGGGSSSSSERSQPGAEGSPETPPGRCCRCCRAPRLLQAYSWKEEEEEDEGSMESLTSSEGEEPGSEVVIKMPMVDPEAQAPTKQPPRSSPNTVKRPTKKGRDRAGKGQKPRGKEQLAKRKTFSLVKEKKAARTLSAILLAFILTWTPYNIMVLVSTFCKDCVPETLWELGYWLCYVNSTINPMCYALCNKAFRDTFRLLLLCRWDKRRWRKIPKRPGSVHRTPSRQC
M1 ag parental: nonselective activator or artifact in parental CHO-K1 cells; Fluo-8 calcium fluorescence; scaled to maximal ATP response, vehicle zero; activation, % at 3 µM; 0.48% of 360,000 active; in the data active = activation above about 15%;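 also: untransfected CHO-K1 host cells lacking M1 receptor as counterscreen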
M1 antag: antagonists of human M1 muscarinic receptor | P11229 | CHO-K1 hM1, Fluo-8 calcium fluorescence, ACh EC80 antagonist | AID 588852 | 1.3% of 360,000 active | inhibition, % at 3 µM;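 active = percent inhibition above its own plate's cutoff, namely the mean of that plate's compound wells plus 3 SD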;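 also: peak over basal fluorescence ratio during 140 s after agonist addition; 0% = ACh EC80 plus DMSO and 100% = DMSO alone without agonist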
CHRM1 agonist: agonists of human M1 muscarinic receptor | P11229 | CHO-K1 hM1, Fluo-8 calcium fluorescence, agonist mode; 0% DMSO, 100% acetylcholine EC100 | activation, % at 3 µM | 0.33% of 360,000 active | AID 588814;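 active = activation above the run's mean compound activation plus 3 SD, cut at about 16% in these data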;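 also: peak over basal fluorescence ratio within a 140 s kinetic read after compound addition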
CHO-K1 Ca antag: counter-screen for M1 antagonists: effect in parental CHO-K1 cells; AID 602250; ATP-induced calcium, Fluo-8 fluorescence; 0.6% of 360,000 active; inhibition, % at 3 µM;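 active = inhibition above a per-plate cutoff, the plate's mean sample inhibition plus 3 SD, cut at about 24% in these data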;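 also: 0% = DMSO plus EC80 ATP and 100% = DMSO alone without ATP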
* = called active by the depositor; . = no result shown. The list is not random: actives were taken first. Their share in the collection is about 2.3%.

SMILES | CHO-K1 Ca PAM | CHRM1 PAM | M1 ag parental | M1 antag | CHRM1 agonist | CHO-K1 Ca antag
COC(=O)C1=CN(Cc2ccccc2)C=C(C(=O)OC)C1c1ccc(O)c(OC)c1 | -24 | 5 | 0 | -5 | -2 | 25*
Cc1ccc([N+](=O)[O-])cc1NC(=O)Nc1cccc(F)c1 | -22 | -21 | 13 | 34 | 4 | 26*
CN(C(=O)c1cncc(Br)c1)C1C2CC3CC(C2)CC1C3 (stereo not given) | -3 | -1 | 2 | -6 | -8 | -1
CCC[N+](CC#CCO)(CC#Cc1ccccc1)CCC | 18 | 12 | 1 | -18 | -6 | -5
Cc1ccc2[nH]cc(C(=O)CN3CCN(c4ccccc4F)CC3)c2c1 | 7 | 1 | 16* | -5 | 3 | -6
Cn1nc(C(F)(F)F)c(/C=N/OC(=O)c2ccccc2)c1SCc1ccccc1Cl | 4 | -21 | 0 | 41* | -5 | -8
CC(C)N(C)c1ncnc2c1ncn2[C@H]1CN(CCc2ccccc2)C[C@@H](CO)O1 | -4 | 10 | 0 | -18 | -4 | 0
Cc1cc(C)cc(NC(=O)CSc2nc(=O)n(CCCN3CCOCC3)c3c2CCCC3)c1 | 10 | -3 | 1 | 4 | -7 | -13
CCCCCc1ccc(OCCC[n+]2ccccc2)c(CCCCC)c1 | 17 | -27 | 8 | 69* | -3 | -4
CC1=C(C(=O)N2CCCCCC2)CC(CC(=O)NCCN2CCOCC2)C(=O)N1Cc1ccc(F)cc1 (stereo not given) | -3 | . | 0 | . | . | -16
O=C(c1ccc(CSc2nc3ccncc3[nH]2)cc1)N1CCN(c2cccc(Cl)c2)CC1 | 1 | -20 | 10 | 36* | -5 | 9
CC1CCN(CCC(=O)N2CCCc3c2c(=O)oc2ccc(O)cc32)CC1 | 5 | -2 | 0 | -2 | -6 | -6
CCCCCCn1nc(C(=O)OCC(=O)c2c(N)n(C)c(=O)n(C)c2=O)c2ccccc2c1=O | -5 | -17 | 5 | 39* | -2 | 4
O=C(c1ccc(S(=O)(=O)Nc2ccc(F)cc2)cc1)N1CCN(c2ccccn2)CC1 | -12 | -20 | 17* | 37* | 0 | 10
COc1ccc(CN(CC(=O)NCc2ccccc2)C(=O)CCC(=O)Nc2ccccn2)cc1 | 19 | 6 | 3 | -7 | -1 | -12
COc1ccc(CN2CCCC(C(=O)c3cccc(OC(C)C)c3)C2)cc1Cn1cccn1 (stereo not given) | 15 | -24 | 5 | 37* | -5 | -12
COc1cc(/C=C(\C#N)c2nc3ccccc3o2)ccc1O | -21 | -15 | 45* | 40* | 35* | 30*
O=C(COC(=O)c1ccc(O)cc1O)NC(=O)Cc1ccccc1 | 12 | 2 | 18* | 4 | 33* | -1
COC(=O)c1ccc(CSc2nc3ccccc3c(=O)n2CC(C)C)o1 | -7 | -10 | 0 | 18 | -5 | 5
Cc1ccc(S(=O)(=O)Nc2ccc3c(c2)nc(CCN2CCN(c4ccccn4)CC2)n3C)cc1 | 6 | -24 | 8 | 79* | -3 | -12
CC(=O)c1nn(-c2cccc(Br)c2)cc1C(=O)c1ccc2ccccc2c1 | 6 | 4 | 1 | 35* | -2 | 9
CCn1cc(/C=C(\NC(=O)c2ccc(OC)cc2)C(=O)N2CCOCC2)c2ccccc21 | -14 | 10 | 1 | -1 | 1 | 1
CC(=O)c1sc(N/N=C\c2ccc(Br)cc2)nc1C | 18 | 0 | 1 | -8 | -10 | -11
CC(Oc1ccccc1)C(=O)Nc1cc(Cl)ccc1-n1cncn1 (stereo not given) | -16 | 2 | 0 | -6 | -3 | 3
O=c1c(Cl)c(N2CCNCC2)cnn1C12CC3CC(CC(C3)C1)C2 | -14 | -21 | 1 | 35* | -8 | -13
SMILES | CHO-K1 Ca PAM | CHRM1 PAM | M1 ag parental | M1 antag | CHRM1 agonist | CHO-K1 Ca antag
NC(=O)c1sc2nc3c(cc2c1N)CCCCCC3 | 17 | 4 | 0 | -12 | -5 | -7
C[C@@]12C(=O)Nc3ccc(Cl)cc3C(=O)N1[C@H]1c3ccccc3OC[C@@H]1[C@@H]2c1ccccc1 | 11 | -15 | 0 | 33* | -3 | -12
O=C(Cc1c(Cl)cccc1Cl)N/N=C/c1cccnc1 | -10 | -1 | 1 | -2 | -3 | 4
O=C(c1ccoc1)N1CCN(c2cc(-c3cccc(F)c3)nc3cc(-c4cccc(Cl)c4)nn23)CC1 | -9 | 13 | 0 | -7 | 4 | -6
CC1CCCCC12NC(=O)N(CC(=O)Nc1nccs1)C2=O (stereo not given) | -2 | -3 | 0 | 6 | -2 | 0
CCN(CC)c1ccc(C2C(C(=O)OCCOC(C)C)=C(C)NC3=C2C(=O)CCC3)cc1 (stereo not given) | -8 | -23 | 0 | 90* | -6 | 19
C#CC[N+]1(CC#Cc2cccc(C)c2)CCCCC1 | 23 | 0 | 1 | 4 | -13 | -12
Cn1c(-c2ccncc2)nc2ccccc21 | 1 | 3 | 0 | -5 | -5 | -6
COc1ccc(CCN2C(=O)CS/C2=N\NC(=O)c2cccs2)cc1OC | 10 | 10 | 18* | -13 | -3 | 0
Cc1cc(N2CCCC2)c(F)cc1/C=C\[N+](=O)[O-] | -2 | 9 | 25* | 20 | 28* | 28*
O=C1CCN(CCc2ccccc2)CCN1CCSc1ccccc1 | 7 | 7 | 1 | -3 | -11 | -3
COc1ccccc1C(CNC(=O)c1ccc(NS(=O)(=O)c2ccc3c(c2)OCCO3)cc1)N(C)C (stereo not given) | -20 | -15 | 0 | 40* | 8 | 15
NNC(=O)Cc1cccc2ccc(Cl)cc12 | 8 | -2 | 0 | -3 | -2 | -6
c1cncc(CNCc2ccco2)c1 | -2 | 9 | -1 | -7 | -2 | 4
CCOC(=O)C1CCCN(C2CCN(Cc3nc(-c4ccccc4)no3)CC2)C1 (stereo not given) | 11 | -22 | 1 | 42* | 42* | -1
C/C(=N\NC(=O)c1c(Cl)c(C)nn1C)c1ccc(NC(=O)c2ccncc2)cc1 | 7 | 3 | 0 | -2 | -6 | 9
Cc1ccc(NC(=O)CSc2nn(-c3ccccc3)c(=S)s2)cc1S(=O)(=O)N(C)C | -5 | -12 | 13 | 25* | -1 | 29*
COc1ccccc1N1CCN(/N=C\c2sccc2C)CC1 | 11 | 4 | 20* | 5 | -3 | 3
